The panel holds about 79,000 compounds, 15% with a hit somewhere; the sample as a whole holds those more often. Activity calls are given as the source filed them. Cut-off read from the data, not from the text of the source: active = growth inhibition above about 70%; inactive = the rest.
Key:
[1] = NCI Yeast Anticancer Drug Screen. Data for the rad52 strain (AID 147);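 note: 0% = growth of vehicle-treated control cultures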; settings: S. cerevisiae rad52 mutant growth inhibition, hits give high values
Summary of the method: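 Measured: yeast growth inhibition. System: strain with a defined DNA damage repair alteration. Reference: vehicle-treated control cultures.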

[2] = NCI Yeast Anticancer Drug Screen. Data for the wt1 strain (AID 149);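 note: 0% = growth of vehicle-treated wt1 cultures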; settings: S. cerevisiae wt1 strain (SPY 50644) growth inhibition, hits give high values
Summary of the method: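 Measured: growth of wt1 yeast under compound versus vehicle treatment, reported as inhibition.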

[3] = NCI Yeast Anticancer Drug Screen. Data for the rad50EPP+ strain (AID 151);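 note: 0% = growth of vehicle-treated control cultures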; settings: S. cerevisiae rad50 mutant strain, hits give high values
Summary of the method: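 One strain with a rad50 alteration (rad50EPP+) was compound-treated, its growth then compared to that of vehicle controls.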

[4] = NCI Yeast Anticancer Drug Screen. Data for the mgt1 strain (AID 153); settings: S. cerevisiae mgt1 mutant growth inhibition, hits give high values
Summary of the method: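 After exposure of the mgt1 yeast mutant to compound, growth was measured and reported as inhibition compared with vehicle controls.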

[5] = NCI Yeast Anticancer Drug Screen. Data for the rad50 strain (AID 155);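 note: 0% = growth of vehicle-only cultures of the same strain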; settings: S. cerevisiae rad50 strain growth inhibition, hits give high values
Summary of the method: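 Growth of the mutant yeast was measured after compound exposure and referenced to vehicle-treated cultures.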

[6] = NCI Yeast Anticancer Drug Screen. Data for the mec2-1 strain (AID 157); settings: S. cerevisiae mec2-1 strain, hits give high values
Summary of the method: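 Test agents were screened against the mec2-1 yeast strain, with defined DNA repair or cell cycle alteration. Growth was scored as inhibition against vehicle-only controls.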

[7] = NCI Yeast Anticancer Drug Screen. Data for the rad14 strain (AID 159);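 note: 0% = growth of vehicle-treated control cultures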; settings: S. cerevisiae rad14 strain growth inhibition, hits give high values
Summary of the method: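 Here, inhibition of yeast growth was measured after compound exposure, using a strain with a genetic defect in DNA damage repair and vehicle-treated cultures as the reference.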

[8] = NCI Yeast Anticancer Drug Screen. Data for the sgs1 mgt1 strain (AID 161);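 note: 0% = growth of cultures given vehicle only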; settings: S. cerevisiae sgs1 mgt1 strain, hits give high values
Summary of the method: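 Mutant yeast exposed to compound; growth scored against vehicle-only wells.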

[9] = NCI Yeast Anticancer Drug Screen. Data for the CLN2oe strain (AID 163);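 note: 0% = growth of vehicle-only control cultures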; settings: S. cerevisiae CLN2oe strain, hits give high values
Summary of the method: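 Here, growth inhibition in a cell-cycle-altered yeast strain after compound exposure was quantified against vehicle control growth.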

[10] = NCI Yeast Anticancer Drug Screen. Data for the cln2 rad14 strain (AID 165);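 note: 0% = growth equal to vehicle treated cultures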; settings: S. cerevisiae cln2 rad14 strain, hits give high values
Summary of the method: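 Growth of compound-exposed yeast (cln2 rad14 genotype) measured and expressed as inhibition relative to vehicle.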

[11] = NCI Yeast Anticancer Drug Screen. Data for the bub3 strain (AID 167); settings: S. cerevisiae bub3 mutant strain, hits give high values
Summary of the method: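 Whole-cell yeast assay. The mutant strain was incubated with compounds, and growth inhibition was determined by comparison with vehicle-treated cells.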

[12] = NCI Yeast Anticancer Drug Screen. Data for the wt2 strain (AID 169);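 note: 0% = growth of vehicle-treated yeast cultures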; settings: S. cerevisiae wt2 strain growth inhibition, hits give high values
Summary of the method: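 Genetically defined yeast strains from a DNA-repair/cell-cycle panel were used. Compound-exposed yeast growth was measured, and the inhibition was calculated relative to vehicle treatment.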

[13] = NCI Yeast Anticancer Drug Screen. Data for the mlh1 strain (AID 171);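 note: 0% = growth of vehicle-treated control cultures of the same strain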; settings: S. cerevisiae mlh1 strain growth inhibition, hits give high values
Summary of the method: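 Here the genetically defined yeast mutant is grown with each compound, and the extent to which its growth falls below that of vehicle-exposed cells is reported.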

[14] = NCI Yeast Anticancer Drug Screen. Data for the sgs1 strain (AID 173);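 note: 0% = growth of vehicle-only control cultures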; settings: S. cerevisiae sgs1 mutant, hits give high values
Summary of the method: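 Relative growth inhibition, referenced to vehicle, was determined in a yeast strain with a defined alteration affecting DNA damage repair or cell cycle control after compound exposure.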

[15] = NCI Yeast Anticancer Drug Screen. Data for the mlh1 rad18 strain (AID 175); settings: S. cerevisiae mlh1 rad18 strain growth inhibition, hits give high values
Summary of the method: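 In this whole-cell yeast screen, a strain with altered DNA damage repair is challenged with compound, and its growth is measured against matched vehicle-treated controls.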

[16] = NCI Yeast Anticancer Drug Screen. Data for the rad18 strain (AID 177); settings: S. cerevisiae rad18 mutant growth inhibition, hits give high values
Summary of the method: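 Screen uses a yeast strain with a defined lesion in DNA damage repair; compound effect is read as loss of growth compared to untreated vehicle cultures.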

[17] = at 5.0 µM (retest, dose inferred, filed as 0.5)
[18] = at 50.0 µM (retest, dose inferred, filed as 5.0)

Measured: growth inhibition

CC12CCC(CC(=O)/C1=C(/Br)I)C2(C)C (stereo not drawn)
inactive: [1]; at 1.2 µM 2% | [1]; at 3.7 µM 3% | [1]; at 11.0 µM 5% | [1]; at 33.0 µM 13% | [1]; at 100.0 µM 3% | [2]; at 1.2 µM -3% | [2]; at 3.7 µM -2% | [2]; at 11.0 µM -1% | [2]; at 33.0 µM -6% | [2]; at 100.0 µM -1% | [3]; at 1.2 µM 1% | [3]; at 3.7 µM 5% | [3]; at 11.0 µM 7% | [3]; at 33.0 µM 12% | [3]; at 100.0 µM 3% | [4]; at 1.2 µM -1% | [4]; at 3.7 µM -2% | [4]; at 11.0 µM 6% | [4]; at 33.0 µM -13% | [4]; at 100.0 µM 0% | [5]; at 1.2 µM 1% | [5]; at 3.7 µM -3% | [5]; [17] 1% | [5]; at 11.0 µM -18% | [5]; at 33.0 µM 14% | [5]; at 100.0 µM 5% | [6]; at 1.2 µM 0% | [6]; at 3.7 µM -2% | [6]; [17] -19% | [6]; at 11.0 µM -5% | [6]; at 33.0 µM 5% | [6]; at 100.0 µM -3% | [7]; at 1.2 µM 1% | [7]; at 3.7 µM 1% | [7]; at 11.0 µM 2% | [7]; at 33.0 µM 3% | [7]; at 100.0 µM 2% | [8]; [17] -9% | [9]; at 1.2 µM -1% | [9]; at 3.7 µM 4% | [9]; at 11.0 µM 2% | [9]; at 33.0 µM 0% | [9]; at 100.0 µM 6% | [10]; [17] 40% | [10]; [18] 68% | [10]; at 50.0 µM 63% | [11]; at 1.2 µM 5% | [11]; at 3.7 µM 11% | [11]; [17] -11% | [11]; at 11.0 µM 18% | [11]; at 33.0 µM 24% | [11]; at 100.0 µM 10% | [12]; at 1.2 µM -2% | [12]; at 3.7 µM -1% | [12]; at 11.0 µM 1% | [12]; at 33.0 µM 3% | [12]; at 100.0 µM 0% | [13]; at 1.2 µM 2% | [13]; at 3.7 µM -3% | [13]; at 11.0 µM 3% | [13]; at 33.0 µM 3% | [13]; at 100.0 µM -1% | [14]; at 1.2 µM -2% | [14]; at 3.7 µM -1% | [14]; at 11.0 µM 1% | [14]; at 33.0 µM 21% | [14]; at 100.0 µM 1% | [15]; [17] -18% | [16]; at 1.2 µM 3% | [16]; at 3.7 µM 10% | [16]; at 11.0 µM 31% | [16]; at 33.0 µM 39% | [16]; at 100.0 µM -1%
active: [5]; [18] 80% | [5]; at 50.0 µM 81% | [6]; [18] 95% | [6]; at 50.0 µM 90.4% | [8]; [18] 93% | [8]; at 50.0 µM 84.3% | [11]; [18] 94% | [11]; at 50.0 µM 78.3% | [15]; [18] 96% | [15]; at 50.0 µM 83.2%
